Among the data in PubChem BioAssay (NCI) are growth values, retold here.

SMILES strings stand for the structures. About 83,000 compounds went through this panel and 20% of them were active in at least one assay; those are over-represented in the sample as a whole.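 How to read the values: 0–100, growth inhibition (40 = 60% inhibited); 0, no net growth; -100 to 0, cell death (-40 = 40% of starting cells died; -100 = all dead).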 Values without a mark were called inactive. Activity calls are given as the source filed them. The calls were made as follows: active = growth percent below 10; inactive = the rest.

In this assay the test system is ACHN renal. The assay is described as follows: NCI-60 one-dose screen, 48 h (100 = growth as untreated, 0 = no growth, -100 = all killed). The settings on record: 10 µM unless noted.
As for `COc1ccc(-c2cc(Cc3cccs3)c(=O)n(Cn3cncn3)n2)cc1`, the growth was 97.6%.

As for `CC1=CSC2=NCCN12`, the growth is 110%.

Take `Cc1ccc(NC(=O)Nc2ccc(-c3cccnc3)cc2N2CCC(CO)CC2)cc1`: the growth was 81.2%.

In the case of `COc1ccc2c(c1)C(=O)c1c-2c(OCCCN(C)C)nc2cc(Br)ccc12`, the growth is 3.65% (active).

Turning to `CCC(CC)NCCCCCNc1cc(OC)cc2cccnc12`, the growth is 94.8%.

As for `COc1cc(C2C=C(c3ccc(C)cc3)Nc3nc(SC)[nH]c(=O)c32)ccc1Oc1ccnc2cc(Cl)ccc12` (configuration not stated), the growth is 55.6%.

`O=c1[nH]c(=O)n(C2CC(O)C(CO)O2)cc1C(F)(F)F` (configuration not stated): the growth is 24.6%.

In the case of `Nc1nc(Cl)c2[nH]cnc2n1`, the growth was 96.4%.

Regarding `OC(CCC(O)(c1ccccc1)c1ccccc1)(c1ccccc1)c1ccccc1`, the growth was 100%.

Take `C[C@]12C[C@H](O)[C@H]3[C@@H](CCC4=CC(=O)CC[C@@]43C)[C@@H]1CC[C@@H]2C(=O)CO`: the growth was 95.8%.

For `COC(=O)[C@]12CC[C@@H](C)[C@H](C)[C@@H]1C1=CC[C@@H]3[C@@]4(C)C=C(O)C(=O)[C@@]5(C)COC(=C54)C[C@@]3(C)[C@]1(C)CC2`, the growth was -71.7% (active).

`C=C(C)[C@@H]1C/C=C(/C=O)CC[C@@H]2O[C@@]2(C)CC/C=C(\C)CC1`: the growth is 100%.

For `CCCOc1ccc2c(c1)CC[C@@H]1[C@@H]2CC[C@@]2(C)[C@H]1CC[C@]2(C)O`, the growth is 93.9%.

With `C/C(=N\N1CC(=O)NC1=O)c1ccc([N+](=O)[O-])o1`, the growth is 105%.

On to `CCC1=C(c2ccc(OC)cc2)C(C)(C)Oc2cc(O)c(CN3CCCC3)cc21`, for which the growth is 82.6%.

With `COc1ccc(Cn2cc3c(c2-c2ccccc2)CCc2cncnc2-3)cc1`, the growth was 76.8%.

Consider `CCC(CCC(C)C1CCC2C3CC=C4CC(O)CCC4(C)C3CCC12C)C(C)C` (configuration not stated) (tested in a mixture with another compound), for which the growth is 88%.

In the case of `COc1cc(OC)c2sc(-c3ccc(-n4cncc4-c4ccc(N)cc4)cc3)nc2c1`, the growth is 79.7%.

As to `CCn1c2c(c3ccccc31)SC1c3cccn3CCN1C2=S` (configuration not stated), the growth is 99.1%.

As for `COc1ccc(CCN2CCCN3C2=Nc2ccccc2S3(=O)=O)cc1`, the growth was 51%.

In the case of `O=C(Nc1ncc([N+](=O)[O-])s1)c1cccc([N+](=O)[O-])c1`, the growth is 59%.

On to `N#Cc1cnc2cc(OC[C@H](O)CO)c(NC(=O)CC3CSSC3)cc2c1Nc1ccc(OCc2cccc(F)c2)c(Cl)c1`, for which the growth was 20.8%.

In the case of `O=C(CSCC(=O)N/N=C/c1ccccc1O)N/N=C\c1ccccc1O`, the growth is 11.9%.

As for `CC(C)(C)c1ccc(S(=O)(=O)O)s1`, the growth was 96.3%.

Turning to `CSC1=Nc2c(c(C)c(-c3ccccc3)n2CCCN2CCCCC2)C2=NC(=O)C[C@H](C)N12`, the growth was 66.8%.

For the compound `CC(=O)Oc1ccc(C23c4ccccc4C2(OC(C)=O)c2cc(OC(C)=O)ccc23)cc1` (configuration not stated), the growth was 29.4%.

Turning to `COc1ccc2c(c1)C(=O)c1c-2c(OCCN(C)C)nc2cc(OC)ccc12`, the growth is -78.6% (active).

For `O=C1NCN(CCO)CN1`, the growth was 104%.

Regarding `CC(=O)NCCSC(=O)C(=O)SCCNC(C)=O`, the growth was 108%.

Turning to `CCc1[nH]nc(-c2ccc(OC)cc2)c1-c1ccccc1OCCN(CC)CC`, the growth is 98.5%.

With `Cc1cc(NC(=O)Nc2cccc3ccccc23)no1`, the growth is 98.4%.

Regarding `NC(=O)c1ccccc1NC(=O)c1ccccc1Cl`, the growth was 104%.

`CCCCCCCC/C=C\CCCCCCCCOc1ccccc1CC(=O)NCC[N+]1(C)CCCC1`: the growth is 107%.

Consider `c1ccc(-n2nnnc2-c2cccc3ccccc23)cc1`, for which the growth is 52.9%.

In the case of `O=C1c2ccccc2C(=O)c2c1cccc2-n1nnc2ccccc21`, the growth is 103%.

Consider `CCC(O)C(C)(C)C` (configuration not stated), for which the growth is 110%.

Take `Clc1ccc([C@@H]2C[C@@H]3Cc4cc(Br)c5ccccc5c4N2O3)c(Cl)c1`: the growth is 81.6%.
